# Source: PubChem BioAssay AID488857 (Sanford-Burnham Center for Chemical Genomics, 2010)
# About 560 (40%) of roughly 1,400 compounds were called active. So high a share suggests a set chosen from earlier hits. Some of the results follow. A number with no mark means an inactive call.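 How the source made its calls: active means mean inhibition over duplicate tests at 10 µM above 50%; inactive means the rest.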
# Test: ASC/caspase-1 reporter retest in S. cerevisiae at one dose, specificity check for NALP1 project (AID 488857)
# Conditions: S. cerevisiae ASC/Caspase-1, beta-galactosidase luminescence, 24 h; at 10 µM; stronger effect = higher value
row,Compound,inhibition
1,O=C(O)c1cccnc1C(=O)N1CCc2c([nH]c3ccccc23)C1C(F)(F)F (centres undefined),18.5%
2,Cc1cccc(N/C=C/C(=C(C#N)C#N)N(C)C)c1,38.1%
3,Cc1sc2ncnc(N/N=C/c3ccccc3O)c2c1C,58.4% (active)
4,CC(=O)Nc1sc2c(c1-c1nc3ccccc3s1)CCN(C(C)C)C2,98% (active)
5,Cc1oc(-c2ccccc2Cl)nc1CSc1nc2c(c(=O)[nH]1)CCC2,21.4%
6,Cc1ccsc1/C=N/n1c(-c2ccccn2)n[nH]c1=S,54.9% (active)
7,COc1ccc(S(=O)(=O)N2CCOC2CNC(=O)C(=O)NCCCN2CCOCC2)cc1C (centres undefined),28.6%
8,O=C(O)CC(Cn1cnnn1)c1ccccc1 (centres undefined),29.3%
9,Cn1cnc([N+](=O)[O-])c1S(=O)(=O)c1ccc(Cl)cc1,13.2%
10,CC(NC(=O)Nn1cnnc1)(C(F)(F)F)C(F)(F)F,26.3%
11,O=C1O/C(=C/c2ccccc2)c2ccccc21,78.5% (active)
12,CCCCCCCCCCCCCCCC[n+]1ccc(/C=N/O)cc1,85.1% (active)
13,CC1(O)N(Cc2ccccc2)C(=O)OC12CCCCC2 (centres undefined),45.9%
14,COC(=O)c1c(NC(NC(=O)C(C)C)C(Cl)(Cl)Cl)sc2c1CCC2 (centres undefined),33.2%
15,Oc1c(Cl)cc(Cl)c2c1NCCC2,64.7% (active)
16,O=C(N/N=C/c1cc(Cl)ccc1O)c1ccc(Br)cc1,54.1% (active)
17,O=C(COc1ccccc1Cl)NCCC1=CCCCC1,48.4%
18,OC(CNCCC1C=Nc2ccccc21)Cn1c2ccc(Cl)cc2c2cc(Cl)ccc21 (centres undefined),53.8% (active)
19,CC1CCN(c2nc(NCc3ccco3)nc(N)c2[N+](=O)[O-])CC1,73% (active)
20,C=C(C(=O)c1ccccc1)C(C)C(=C)C(=O)c1ccccc1,59.5% (active)
21,Cc1ccc(C(=O)/C=C/c2cn(CC(O)CN3CCOCC3)c3ccccc23)cc1 (centres undefined),52.7% (active)
22,O=C(CCSc1nc2cc(Cl)ccc2o1)N1CCOCC1,32.5%
23,OCCn1c(-c2ccc(F)cc2)csc1=Nc1ccccc1,46.5%
24,FC(F)(F)C(F)(F)c1nnc2ccc(-n3ccnc3)nn12,33.5%
25,Cc1c(C(=O)NCC2COc3ccccc3O2)oc2ccc(S(=O)(=O)N3CC(C)CC(C)C3)cc12 (centres undefined),30.4%
26,O=C(Nc1cc(N2CCOCC2)ncn1)NC1(C(F)(F)F)Oc2ccc(Cl)cc2O1 (centres undefined),36.8%
27,CCOC(=O)c1cccnc1SCC(=O)NCc1ccccc1,54.2% (active)
28,N#CC1(C#N)CC(C=O)=C(N)C1(C#N)CC(=O)C12CC3CC(CC(C3)C1)C2 (centres undefined),35.1%
29,COc1ccc(OCC(O)Cn2c(=N)n(Cc3ccccc3)c3ccccc32)cc1 (centres undefined),27.6%
